Experimental findings from PubChem BioAssay (Tox21) are described below.

Assay [1] is described as follows: qHTS assay to identify small molecule antagonists of the androgen receptor (AR) signaling pathway using the MDA cell line in the presence of 0.5 nM R1881 - cell viability counter screen (AID 1259242). Note: nearly all actives have a fitted effect of over 45% in size. Note: potency is the fitted concentration of half-maximal effect. An outline of the steps: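 Concentration-response screen of compounds for toxicity in MDA-kb2 reporter cells: 16 hr at 37C with 0.5 nM R1881, endpoint live-cell protease fluorescence measured in the reporter wells.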
(In general: Quantitative high-throughput screening tests each substance at several concentrations.)

Assay [2] is described as follows: qHTS assay to identify small molecule HDAC inhibitors (AID 1259364). For activity change, negative = inhibition: top concentration of the series differs between compounds. Note: potency is the fitted concentration of half-maximal effect.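 Note: wild-type HCT-116 cells with endogenous class I/II HDAC activity; nearly all actives have a fitted effect of over 45% in size.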 An outline of the steps: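 Screening used wild-type human colon HCT-116 cells incubated overnight, dosed with compounds for 2 hours, and assayed with a homogeneous luminogenic HDAC I/II reagent for 30 minutes at room temperature.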
Assay [3] can be described thus: qHTS assay to identify small molecule HDAC inhibitors - cell viability counter screen (AID 1259365). Note: series mostly up to about 92 µM; nearly all actives have a fitted effect of over 50% in size. An outline of the steps: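 HCT-116 (wild type), 1,500 cells/well, overnight 37C/5% CO2; compound in DMSO 2hr; CellTiter-Glo 30min RT; luminescence read.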
The nature of assay [4]: qHTS assay to identify small molecule agonists of the sonic hedgehog signaling (Shh) pathway - cell viability counter screen (AID 1259366). Note: nearly all actives have a fitted effect of over 50% in size. Note: potency is the fitted concentration of half-maximal effect. An outline of the steps:
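CellTiter-Fluor fluorescence read-out, 1 hr at 37C, added after 23hr compound exposure. Cells: 3T3 Gli1-Luc, an NIH/3T3 clone with stably integrated Gli1-Luc reporter, plated 4hr before compound.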

A short description of assay [5]: qHTS assay to identify small molecule antagonists of the sonic hedgehog signaling (Shh) pathway - cell viability counter screen (AID 1259367). Note: nearly all actives have a fitted effect of over 55% in size. Note: potency is the fitted concentration of half-maximal effect. An outline of the steps:
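Cytotoxicity was assessed in parallel with Shh reporter activity by measuring live-cell protease fluorescence (CellTiter-Fluor) in NIH/3T3 cells stably carrying Gli1-Luc, treated with compound under conditioned medium stimulation for 23 hr plus 1 hr reagent incubation.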

Assay [6] in a line: qHTS assay to identify small molecule agonists of the sonic hedgehog signaling (Shh) pathway (AID 1259368; calls by dose curve;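 note: NIH/3T3-derived 3T3Gli1-Luc cells carrying a stable Gli1-driven firefly luciferase reporter; series mostly up to about 92 µM; nearly all actives have a fitted effect of over 15% in size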). An outline of the steps: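 Hedgehog pathway agonism scored by increased firefly luciferase luminescence in 3T3Gli1-Luc cells treated 24 hr at 37 C; detection used a 30 min room-temperature reagent incubation.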
A short description of assay [7]: qHTS assay to identify small molecule agonists of the androgen receptor (AR) signaling pathway in the presence of an antagonist - cell viability counter screen (AID 1259379).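 For activity change, negative = cytotoxicity: MDA-kb2 human breast cancer cells carrying an MMTV luciferase reporter; series mostly up to about 92 µM.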 Note: nearly all actives have a fitted effect of over 25% in size. Note: potency is the fitted concentration of half-maximal effect. An outline of the steps: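 MDA-kb2 viability measured by CellTiter-Fluor fluorescence in the same wells as the luciferase signal; nilutamide 3.0uM final; 15-point compound titration; 16 hr at 37C.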

The nature of assay [8]: qHTS assay to identify small molecule agonists of the estrogen receptor beta (ER-beta) signaling pathway - cell viability counter screen (AID 1259380). Note: nearly all actives have a fitted effect of over 30% in size. Note: potency is the fitted concentration of half-maximal effect. An outline of the steps:
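Measured: luminescence from CellTiter-Glo after 30 min at room temperature, added to wells already read for the LiveBLAzer FRET reporter (2 hr substrate); ER-beta-UAS-bla HEK293T cells had 16 hr compound treatment at 37C, 5% CO2.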

The nature of assay [9]: qHTS assay to identify small molecule antagonists of the estrogen receptor beta (ER-beta) signaling pathway - cell viability counter screen (AID 1259382). For activity change, negative = cytotoxicity: series mostly up to about 92 µM. Note: nearly all actives have a fitted effect of over 55% in size. Note: potency is the fitted concentration of half-maximal effect. An outline of the steps: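 Readout: luminescence, CellTiter-Glo, same wells as bla assay. System: ER-beta-UAS-bla GripTite HEK293T, 2% charcoal-stripped FBS. Exposure: compounds plus 1nM 17-beta-estradiol, 16 hr, 37C.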

Assay [10] in a line: qHTS assay to identify small molecule agonists or antagonists of the thyroid stimulating hormone receptor (TSHR) signaling pathway - wild type cell line counter screen (AID 1259384; calls by dose curve). An outline of the steps:
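Wild-type HEK293 cells were plated 18 h at 37 C/5% CO2, pin-dosed with compound plus Ro20-1724 medium, held 30 min at room temperature, then given cAMP-d2 and anti-cAMP-cryptate; fluorescence was read after 1 h. Fifteen concentrations, triplicate.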

Assay [11] in a line: qHTS assay to identify small molecule agonists of the estrogen receptor alpha (ER-alpha) signaling pathway in the presence of an antagonist - cell viability counter screen (AID 1259386). For activity change, negative = cytotoxicity: series mostly up to about 92 µM.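 Note: cells exposed to compounds for 22 h at 37 °C before the viability read; nearly all actives have a fitted effect of over 30% in size.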 Note: potency is the fitted concentration of half-maximal effect. An outline of the steps: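 The test measures whether compounds kill ER-alpha reporter cells (VM7Luc4E2) under antagonist co-treatment (ICI-182,780, 10.0nM). Fluorescence from CellTiter-Fluor is read after a 22hr exposure.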

Assay [12] in a line: qHTS assay to identify small molecule antagonists of the sonic hedgehog signaling (Shh) pathway (AID 1259369; calls by dose curve; note: nearly all actives have a fitted effect of over 45% in size; note: potency is the fitted concentration of half-maximal effect). An outline of the steps: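 NIH/3T3 stable Gli1-Luc clone, 2,000 cells/well, 4hr settle; cpd + conditioned medium 24hr; Luc reagent 30min RT; luminescence.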
The target of assay [13] is Estrogen receptor beta (Homo sapiens) (UniProt Q92731). Kind of assay: qHTS assay to identify small molecule agonists of the estrogen receptor beta (ER-beta) signaling pathway (AID 1259377; active = well fitted activation curve with a large enough effect in the signal ratio in the repeat runs, not every such curve was filed as active; the % refers to the signal ratio). An outline of the steps:
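Beta-lactamase reporter readout: fluorescence of LiveBLAzer B/G FRET substrate after 2 h at room temperature, following 16 h compound treatment of ER-beta-UAS-bla HEK293T cells at 37C in 2% charcoal-stripped FBS medium.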

Assay [14] has the same target. Kind of assay: qHTS assay to identify small molecule antagonists of the estrogen receptor beta (ER-beta) signaling pathway (AID 1259378; active = well fitted inhibition curve with a large enough effect in the signal ratio in the repeat runs, not every such curve was filed as active; the % refers to the signal ratio; note: potency is the fitted concentration of half-maximal effect). An outline of the steps: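 ER-beta-UAS-bla HEK293T (GripTite) cells in 2% charcoal-stripped FBS medium were preincubated 6 hr at 37C, dosed with compound, then stimulated with 1 nM E2 (final) for 16 hr; beta-lactamase reporter read by B/G FRET fluorescence after 2 hr substrate loading.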

For assay [15], the target named is Thyrotropin receptor (Homo sapiens) (UniProt P16473). The assay can be described thus: qHTS assay to identify small molecule antagonists of the thyroid stimulating hormone receptor (TSHR) signaling pathway (AID 1259385; calls by dose curve; note: nearly all actives have a fitted effect of over 20% in size). An outline of the steps:
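TSHR-HEK293 cells were plated and held 18 h at 37C/5% CO2, then given compound plus Ro20-1724 and stimulated with TSH at 1.5 ng/mL final. After 30 min at room temperature, cAMP was detected with cAMP-d2/anti-cAMP-cryptate (1 h) by fluorescence.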

Assay [16] has as its target Estrogen receptor (Homo sapiens) (UniProt P03372). The assay can be described thus: qHTS assay to identify small molecule agonists of the estrogen receptor alpha (ER-alpha) signaling pathway in the presence of an antagonist (AID 1259383; calls by dose curve; note: top concentration of the series differs between compounds; nearly all actives have a fitted effect of over 15% in size). An outline of the steps:
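Quantitative HTS confirmation: compounds titrated at 15 concentrations onto estrogen-deprived VM7Luc4E2 cells carrying a four-ERE luciferase construct, with ICI-182,780 present at 10.0nM final. Signal is luminescence after 22hr exposure.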

A short description of assay [17]: qHTS assay to identify small molecule phospholipidosis (PLD) inducers (AID 1259344; active = well fitted curve in the direction sought with a large enough effect; an effect the other way counts as inactive or inconclusive). An outline of the steps:
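Cells (HepG2, 900 per well) attach for 4 h, receive LipidTOX Red and compound together, incubate 24 h at 37 C, are fixed 30 min with paraformaldehyde/Hoechst, then imaged at one site per well.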

Several values for one entry are separate records, joined by “and”; a condition that tells them apart may be missing. Equal values may be shown once. Inconclusive results are not listed. The source holds several records for some structures; these can differ, active in one and inactive in another. Activity calls are given as the source filed them. Unless noted, calls come from the whole dose curve; as a rule, active = well fitted curve in the direction sought with a large enough effect in the repeat runs; inconclusive = weak or mixed curves; inactive = no such curve, though single readings can be large; an effect the other way counts as inactive or inconclusive.
% is set by controls: 0 for no effect and ±100 for the full control effect.

Estrogen receptor beta (Homo sapiens), sequence (Q92731 whole entry, looked up): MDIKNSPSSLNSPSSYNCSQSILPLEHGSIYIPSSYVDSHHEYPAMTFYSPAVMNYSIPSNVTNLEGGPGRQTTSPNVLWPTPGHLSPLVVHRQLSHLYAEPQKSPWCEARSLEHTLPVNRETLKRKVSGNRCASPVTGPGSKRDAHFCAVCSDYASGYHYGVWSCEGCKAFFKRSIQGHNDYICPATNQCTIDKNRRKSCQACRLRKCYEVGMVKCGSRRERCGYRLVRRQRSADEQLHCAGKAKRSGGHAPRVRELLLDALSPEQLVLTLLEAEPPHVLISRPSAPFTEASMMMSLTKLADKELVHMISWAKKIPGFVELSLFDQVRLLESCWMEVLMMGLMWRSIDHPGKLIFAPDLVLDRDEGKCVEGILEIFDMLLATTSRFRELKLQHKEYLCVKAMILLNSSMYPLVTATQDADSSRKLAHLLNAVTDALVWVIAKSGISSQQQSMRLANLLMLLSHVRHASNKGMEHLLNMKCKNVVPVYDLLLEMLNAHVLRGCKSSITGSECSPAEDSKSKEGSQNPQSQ
Thyrotropin receptor (Homo sapiens), sequence (P16473 whole entry, looked up): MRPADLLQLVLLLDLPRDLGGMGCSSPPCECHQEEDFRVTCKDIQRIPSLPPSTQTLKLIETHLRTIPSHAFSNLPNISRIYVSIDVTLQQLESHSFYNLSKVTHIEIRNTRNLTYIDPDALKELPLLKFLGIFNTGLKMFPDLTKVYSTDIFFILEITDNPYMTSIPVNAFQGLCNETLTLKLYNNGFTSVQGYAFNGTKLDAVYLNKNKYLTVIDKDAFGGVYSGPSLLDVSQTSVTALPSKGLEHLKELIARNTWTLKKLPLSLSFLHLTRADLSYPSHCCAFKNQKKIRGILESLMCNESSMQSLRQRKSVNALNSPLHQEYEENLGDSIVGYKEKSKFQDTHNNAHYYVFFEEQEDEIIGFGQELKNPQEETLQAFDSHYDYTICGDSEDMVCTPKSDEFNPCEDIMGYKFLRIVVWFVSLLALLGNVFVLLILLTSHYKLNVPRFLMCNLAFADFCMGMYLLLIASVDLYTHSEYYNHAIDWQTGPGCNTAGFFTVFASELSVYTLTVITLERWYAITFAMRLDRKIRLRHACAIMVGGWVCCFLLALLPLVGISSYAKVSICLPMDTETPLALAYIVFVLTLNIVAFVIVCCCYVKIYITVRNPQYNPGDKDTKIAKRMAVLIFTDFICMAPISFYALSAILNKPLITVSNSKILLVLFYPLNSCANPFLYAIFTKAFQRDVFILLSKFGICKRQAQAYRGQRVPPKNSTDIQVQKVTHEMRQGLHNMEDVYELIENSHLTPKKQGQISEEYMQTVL
Estrogen receptor (Homo sapiens), sequence (P03372 whole entry, looked up): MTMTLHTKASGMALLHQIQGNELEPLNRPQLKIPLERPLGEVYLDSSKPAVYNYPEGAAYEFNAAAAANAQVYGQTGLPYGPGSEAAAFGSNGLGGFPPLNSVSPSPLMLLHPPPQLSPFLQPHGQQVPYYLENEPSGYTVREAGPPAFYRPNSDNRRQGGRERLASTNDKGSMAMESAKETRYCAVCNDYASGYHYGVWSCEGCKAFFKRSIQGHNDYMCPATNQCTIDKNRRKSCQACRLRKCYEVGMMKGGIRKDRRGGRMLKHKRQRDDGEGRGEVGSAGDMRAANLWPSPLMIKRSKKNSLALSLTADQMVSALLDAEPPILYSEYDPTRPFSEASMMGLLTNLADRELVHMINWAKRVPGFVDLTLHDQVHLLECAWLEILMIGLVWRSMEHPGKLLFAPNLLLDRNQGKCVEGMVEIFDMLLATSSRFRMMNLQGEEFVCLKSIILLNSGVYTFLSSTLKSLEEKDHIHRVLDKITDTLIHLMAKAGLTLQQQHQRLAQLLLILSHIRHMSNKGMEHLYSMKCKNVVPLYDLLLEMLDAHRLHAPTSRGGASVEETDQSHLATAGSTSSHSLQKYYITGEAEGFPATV

Turning to `Cc1[nH]nc2c1N=C(c1ccccc1Cl)c1cc([N+](=O)[O-])ccc1N2`, the Potency in [1] is 27.3 µM (active); in [4], 13.7 µM (active); in assay [5], 8.63 µM (active); in assay [7], 30.6 µM (active); in assay [8] it was 27.3 µM (active); in [9], 48.6 µM (active). Further, in assay [11], the Potency was 27.3 µM (active). Also, the Potency entry in assay [2], in [3] and in [6] was “inactive” in each case. The molecule was classed as inactive in [10].
Regarding `C/C=C(\C)C(=O)OCc1ccccc1`, the Potency entry in [1], in [2], in assay [3], in assay [4], in assay [5] and in assay [6] was “inactive” each time. For the same molecule, the Potency entry in [12], in assay [13], in assay [14], in assay [7], in assay [8] and in assay [9] was “inactive” in each case. In addition, the Potency result in [15] and in [11] was “inactive” each time.
Take `CO[Si](CCCNc1ccccc1)(OC)OC`: the Potency result in [1], in assay [2], in assay [3], in [4], in assay [5] and in assay [12] was “inactive” throughout. Further, the Potency result in [7], in assay [8], in [9], in assay [15] and in assay [11] was “inactive” in each case. In addition, in [10], the result was inactive.
On to `O=C(Nc1cccc(Cl)c1)OCC#CCCl`, for which the Potency is 61.1 µM (active) in [1]; 27.3 µM (active) in assay [4]; 24.3 µM (active) in [5]; 54.5 µM (active) in assay [7]; 54.5 µM (active) in assay [8]; 61.1 µM (active) in assay [11]. Also, the Potency result in assay [2], in [3], in assay [6], in assay [16] and in assay [15] was “inactive” in each case. Also, the outcome in assay [10] was inactive.
`COc1cccc(N)c1`: the Potency result in [1], in assay [2], in assay [3], in [4], in assay [5] and in assay [6] was “inactive” in each case. Also, the Potency result in [7], in assay [9], in [15] and in assay [11] was “inactive” throughout. In addition, the call in assay [10] was inactive.
Turning to `O=c1c(-c2ccccc2)c1-c1ccccc1`, the Potency result in [1], in assay [17], in assay [2], in assay [3], in assay [8] and in assay [16] was “inactive” in each case. Moreover, the Potency result in [15] and in assay [11] was “inactive” in each case. For the same molecule, the Potency in assay [4] was 13.3 µM (active); in assay [5], 11.9 µM (active); in assay [12], 5.96 µM (active); in assay [14], 10.6 µM (active). In addition, the molecule was classed as inactive in assay [10].
Take `O=C(OC[C@H]1O[C@@H](OC(=O)c2cc(O)c(O)c(OC(=O)c3cc(O)c(O)c(O)c3)c2)[C@H](OC(=O)c2cc(O)c(O)c(OC(=O)c3cc(O)c(O)c(O)c3)c2)[C@@H](OC(=O)c2cc(O)c(O)c(OC(=O)c3cc(O)c(O)c(O)c3)c2)[C@@H]1OC(=O)c1cc(O)c(O)c(OC(=O)c2cc(O)c(O)c(O)c2)c1)c1cc(O)c(O)c(OC(=O)c2cc(O)c(O)c(O)c2)c1`: the viability change, negative = cytotoxic in [1] is -18.2% [at 19 µM] (inactive). Moreover, in assay [17], the Potency result was “inactive”. In [2], the activity change, negative = inhibition is 4.81% [at 19 µM] (inactive). Further, the figures for the activity change, negative = cytotoxicity in assay [3] and in assay [9] were -4.93% [at 19 µM] (inactive) and -6.33% [at 19 µM] (inactive), respectively. For the same molecule, the Potency in assay [4] is 11.7 µM (active); in [5] it was 6.57 µM (active); in assay [11], 18.5 µM (active). Besides, the activity change in [6] is -2.95% [at 18.9 µM, stronger effect = higher value] (inactive).
Consider `O=c1cc(-c2ccc(O)cc2)oc2cc(O)cc(O)c12`, for which the Potency result in assay [1], in assay [3], in assay [8] and in assay [15] was “inactive” each time. The Potency in assay [2] is 8.75 µM (active) and 17.2 µM (active); in assay [4] it was 61.9 µM (active) and 38.6 µM (active); in assay [5], 48.6 µM (active); in [12] it was “inactive and 30.6 µM (active)”; in [11], “inactive and 48.6 µM (active)”. For the same molecule, in assay [10], the outcome was inactive.
As to `CCC(Cl)C(Cl)C(Cl)CC(Cl)C(Cl)C(C)Cl` (centres undefined), the Potency entry in assay [1], in assay [2], in assay [3], in [4], in assay [5] and in assay [6] was “inactive” each time. Also, the Potency entry in assay [13], in assay [7], in [9], in assay [15] and in assay [11] was “inactive” throughout. Moreover, the call in assay [10] was inactive.
